The supplement of paper PMC11006884
The full data set covers some 6,500 targets. This sample favours those with a hit. About 2% of all pairs of compound and target were hits.

compound: COC(=O)C#Cc1ccccc1 [methyl 3-phenylpropiolate]; assay: log2 ratio of iodoacetamide-alkyne labeling of the cysteine site, DMSO over compound (competition); higher = stronger covalent engagement of the cysteine by the compound, active = 1 or more; conditions: 500 µM; treatment time 1 h; system: HEK293T cell lysate
Method in brief: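 HEK293T lysate at 2 mg/mL was treated with vehicle or electrophile (500 µM) for 1 h at ambient temperature, then labelled with iodoacetamide alkyne (1 h), clicked to sCIP-TMT reagents, pooled, digested with trypsin overnight at 37 °C, enriched on streptavidin and eluted with acid. Peptides were analysed by Orbitrap Eclipse LC-MS/MS with FAIMS and quantified in FragPipe, using duplicate channels and three replicates, with cysteines quantified in only one replicate excluded. The log2 competition ratio for each cysteine is the mean control-channel reporter intensity divided by the mean compound-channel reporter intensity.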

Sequence of UniProt Q8IZV5 (Q8IZV5 whole entry): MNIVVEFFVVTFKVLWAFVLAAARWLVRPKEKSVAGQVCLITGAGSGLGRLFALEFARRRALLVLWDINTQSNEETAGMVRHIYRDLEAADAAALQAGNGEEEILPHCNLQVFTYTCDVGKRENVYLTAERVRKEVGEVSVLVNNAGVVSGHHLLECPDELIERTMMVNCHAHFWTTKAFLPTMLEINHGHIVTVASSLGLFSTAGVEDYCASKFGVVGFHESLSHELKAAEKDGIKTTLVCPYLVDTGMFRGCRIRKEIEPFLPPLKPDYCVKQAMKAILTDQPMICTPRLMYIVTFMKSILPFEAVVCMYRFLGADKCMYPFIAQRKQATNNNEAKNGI
Sequence of UniProt Q86V48 (Q86V48 whole entry, looked up): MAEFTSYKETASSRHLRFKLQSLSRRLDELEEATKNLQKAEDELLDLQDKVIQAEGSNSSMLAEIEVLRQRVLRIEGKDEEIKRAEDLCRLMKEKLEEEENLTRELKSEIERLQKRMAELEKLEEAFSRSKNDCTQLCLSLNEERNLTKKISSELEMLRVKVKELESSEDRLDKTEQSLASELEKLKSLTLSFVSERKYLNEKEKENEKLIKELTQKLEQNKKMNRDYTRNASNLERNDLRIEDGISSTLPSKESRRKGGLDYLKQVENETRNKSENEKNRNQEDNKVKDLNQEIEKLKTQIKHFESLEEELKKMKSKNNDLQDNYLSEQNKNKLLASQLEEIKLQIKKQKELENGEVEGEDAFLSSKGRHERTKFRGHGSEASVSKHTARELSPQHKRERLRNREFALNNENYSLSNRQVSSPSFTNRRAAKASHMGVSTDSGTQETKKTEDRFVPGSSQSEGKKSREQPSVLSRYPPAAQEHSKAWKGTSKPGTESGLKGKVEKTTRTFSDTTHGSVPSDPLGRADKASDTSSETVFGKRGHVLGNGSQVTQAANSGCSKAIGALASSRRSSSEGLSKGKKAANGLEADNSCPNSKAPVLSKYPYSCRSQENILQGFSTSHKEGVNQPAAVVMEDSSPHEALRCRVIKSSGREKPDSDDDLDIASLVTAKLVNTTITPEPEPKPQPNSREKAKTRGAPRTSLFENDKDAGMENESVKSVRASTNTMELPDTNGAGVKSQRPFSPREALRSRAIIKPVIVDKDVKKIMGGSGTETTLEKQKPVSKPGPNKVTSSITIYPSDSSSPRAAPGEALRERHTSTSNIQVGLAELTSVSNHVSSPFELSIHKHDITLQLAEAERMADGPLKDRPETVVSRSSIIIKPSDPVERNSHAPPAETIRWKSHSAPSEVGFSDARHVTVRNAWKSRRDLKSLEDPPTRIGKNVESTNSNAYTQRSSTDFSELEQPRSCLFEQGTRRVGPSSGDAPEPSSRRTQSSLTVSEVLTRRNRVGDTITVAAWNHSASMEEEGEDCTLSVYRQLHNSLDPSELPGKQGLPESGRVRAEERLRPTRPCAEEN
Sequence of UniProt Q93052 (Q93052 whole entry, looked up): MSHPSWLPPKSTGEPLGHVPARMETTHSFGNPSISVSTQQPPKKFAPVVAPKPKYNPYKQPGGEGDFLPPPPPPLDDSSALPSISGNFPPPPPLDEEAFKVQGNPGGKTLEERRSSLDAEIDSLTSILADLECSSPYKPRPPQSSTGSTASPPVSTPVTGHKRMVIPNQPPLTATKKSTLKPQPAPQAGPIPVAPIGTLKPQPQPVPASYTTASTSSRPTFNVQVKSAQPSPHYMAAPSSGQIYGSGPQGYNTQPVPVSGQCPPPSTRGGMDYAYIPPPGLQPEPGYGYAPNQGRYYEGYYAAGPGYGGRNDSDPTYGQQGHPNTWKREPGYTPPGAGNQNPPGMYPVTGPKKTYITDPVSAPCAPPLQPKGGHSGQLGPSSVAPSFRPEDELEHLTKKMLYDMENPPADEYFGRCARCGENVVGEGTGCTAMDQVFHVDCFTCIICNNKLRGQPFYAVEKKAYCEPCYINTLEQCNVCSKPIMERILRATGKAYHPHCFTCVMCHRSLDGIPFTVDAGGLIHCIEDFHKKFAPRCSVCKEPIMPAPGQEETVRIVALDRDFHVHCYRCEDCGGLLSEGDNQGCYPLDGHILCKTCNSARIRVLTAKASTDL
Sequence of UniProt Q96B54 (Q96B54 whole entry, looked up): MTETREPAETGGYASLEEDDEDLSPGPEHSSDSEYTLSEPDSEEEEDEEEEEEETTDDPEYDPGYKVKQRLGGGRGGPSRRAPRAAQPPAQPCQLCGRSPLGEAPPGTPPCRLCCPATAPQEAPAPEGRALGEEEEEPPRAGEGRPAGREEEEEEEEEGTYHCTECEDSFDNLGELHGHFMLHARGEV
Sequence of UniProt Q99829 (Q99829 whole entry, looked up): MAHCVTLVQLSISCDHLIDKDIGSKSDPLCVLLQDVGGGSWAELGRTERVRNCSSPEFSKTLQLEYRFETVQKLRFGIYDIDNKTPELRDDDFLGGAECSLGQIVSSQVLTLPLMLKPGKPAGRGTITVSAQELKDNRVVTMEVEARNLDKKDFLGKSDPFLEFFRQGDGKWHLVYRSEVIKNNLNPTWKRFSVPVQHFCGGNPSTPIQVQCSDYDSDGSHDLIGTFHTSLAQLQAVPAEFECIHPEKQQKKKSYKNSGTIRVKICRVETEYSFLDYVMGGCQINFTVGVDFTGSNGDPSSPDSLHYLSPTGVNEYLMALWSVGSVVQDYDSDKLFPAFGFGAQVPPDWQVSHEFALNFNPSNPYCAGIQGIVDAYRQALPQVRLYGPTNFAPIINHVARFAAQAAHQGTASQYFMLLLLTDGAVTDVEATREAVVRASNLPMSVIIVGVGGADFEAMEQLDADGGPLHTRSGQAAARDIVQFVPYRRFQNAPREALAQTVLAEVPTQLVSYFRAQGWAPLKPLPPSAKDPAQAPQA
Sequence of UniProt Q8WUA4 (Q8WUA4 whole entry): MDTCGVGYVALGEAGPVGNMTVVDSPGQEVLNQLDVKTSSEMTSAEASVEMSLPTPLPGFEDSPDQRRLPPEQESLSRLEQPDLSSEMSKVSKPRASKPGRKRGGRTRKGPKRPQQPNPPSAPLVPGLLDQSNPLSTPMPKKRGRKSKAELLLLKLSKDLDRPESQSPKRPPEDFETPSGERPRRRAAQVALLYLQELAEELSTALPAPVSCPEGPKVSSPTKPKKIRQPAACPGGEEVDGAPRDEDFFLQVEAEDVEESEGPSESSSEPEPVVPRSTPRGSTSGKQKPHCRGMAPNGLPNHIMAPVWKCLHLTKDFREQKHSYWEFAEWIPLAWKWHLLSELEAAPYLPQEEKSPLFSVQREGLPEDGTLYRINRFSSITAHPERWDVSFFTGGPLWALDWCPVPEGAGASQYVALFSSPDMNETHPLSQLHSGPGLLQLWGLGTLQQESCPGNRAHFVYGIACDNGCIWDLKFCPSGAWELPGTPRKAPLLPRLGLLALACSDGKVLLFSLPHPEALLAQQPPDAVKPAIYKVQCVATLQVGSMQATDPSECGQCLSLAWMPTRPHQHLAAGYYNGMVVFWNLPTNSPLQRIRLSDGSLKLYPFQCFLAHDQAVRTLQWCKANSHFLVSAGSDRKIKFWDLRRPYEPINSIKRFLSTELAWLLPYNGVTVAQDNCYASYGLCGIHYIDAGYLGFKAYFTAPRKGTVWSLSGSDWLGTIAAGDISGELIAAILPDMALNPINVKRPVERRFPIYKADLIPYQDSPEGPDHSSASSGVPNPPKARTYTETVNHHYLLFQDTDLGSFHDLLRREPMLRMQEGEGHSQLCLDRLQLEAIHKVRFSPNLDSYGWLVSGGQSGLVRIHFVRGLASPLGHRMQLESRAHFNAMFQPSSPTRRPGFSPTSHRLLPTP
Sequence of UniProt Q8WTS6 (Q8WTS6 whole entry): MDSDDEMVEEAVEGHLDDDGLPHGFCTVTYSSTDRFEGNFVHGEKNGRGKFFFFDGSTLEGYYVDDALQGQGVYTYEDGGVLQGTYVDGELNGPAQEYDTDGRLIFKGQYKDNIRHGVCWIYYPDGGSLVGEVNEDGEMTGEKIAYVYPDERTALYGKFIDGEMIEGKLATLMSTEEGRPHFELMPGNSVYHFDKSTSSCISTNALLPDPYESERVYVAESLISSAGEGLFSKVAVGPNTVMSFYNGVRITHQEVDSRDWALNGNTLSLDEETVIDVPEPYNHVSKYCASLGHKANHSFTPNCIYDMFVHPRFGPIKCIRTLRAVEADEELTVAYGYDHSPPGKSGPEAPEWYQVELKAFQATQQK
Sequence of UniProt Q96S55 (Q96S55 whole entry, looked up): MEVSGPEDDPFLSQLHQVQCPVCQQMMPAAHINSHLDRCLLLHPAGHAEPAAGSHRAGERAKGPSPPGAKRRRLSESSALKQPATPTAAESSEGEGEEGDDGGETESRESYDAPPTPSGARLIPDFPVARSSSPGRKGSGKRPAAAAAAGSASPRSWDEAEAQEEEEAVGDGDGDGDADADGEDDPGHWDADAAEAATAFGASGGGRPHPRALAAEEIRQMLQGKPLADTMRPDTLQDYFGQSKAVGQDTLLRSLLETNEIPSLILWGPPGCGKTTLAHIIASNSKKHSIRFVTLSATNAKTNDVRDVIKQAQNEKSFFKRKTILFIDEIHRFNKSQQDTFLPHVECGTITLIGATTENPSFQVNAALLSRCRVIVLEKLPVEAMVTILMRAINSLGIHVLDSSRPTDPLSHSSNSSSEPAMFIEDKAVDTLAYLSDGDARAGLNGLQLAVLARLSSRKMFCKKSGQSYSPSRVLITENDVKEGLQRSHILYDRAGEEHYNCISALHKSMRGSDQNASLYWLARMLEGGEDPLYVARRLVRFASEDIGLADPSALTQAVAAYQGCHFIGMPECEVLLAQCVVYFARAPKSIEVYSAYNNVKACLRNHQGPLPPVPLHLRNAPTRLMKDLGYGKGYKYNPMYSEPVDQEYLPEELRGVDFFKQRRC
Sequence of UniProt Q7Z309 (Q7Z309 whole entry): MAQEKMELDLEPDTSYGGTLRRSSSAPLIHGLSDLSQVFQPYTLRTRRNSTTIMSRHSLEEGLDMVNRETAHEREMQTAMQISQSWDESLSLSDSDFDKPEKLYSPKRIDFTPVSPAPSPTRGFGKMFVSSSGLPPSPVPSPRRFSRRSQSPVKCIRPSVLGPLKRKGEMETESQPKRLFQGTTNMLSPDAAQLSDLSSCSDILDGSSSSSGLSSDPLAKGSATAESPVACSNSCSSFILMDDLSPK

Row | Target | log2 ratio of iodoacetamide-alkyne labeling
1 | DIDO1 C455 (UniProt Q9BTC0) | 0.67 (inactive)
2 | DNAJB14 C77 (UniProt Q8TBM8) | 1.08 (active)
3 | TMCO6 C57 (UniProt Q96DC7) | 0.394 (inactive)
4 | STRBP C40 (UniProt Q96SI9) | 0.168 (inactive)
5 | UniProt Q6PJG6_C720 | 0.324 (inactive)
6 | UniProt Q969V6_C326 | 1.42 (active)
7 | WRNIP1 C39 (UniProt Q96S55) | -0.0706 (inactive)
8 | DHX37 C1026 (UniProt Q8IY37) | 0.317 (inactive)
9 | INTS1 C1701 (UniProt Q8N201) | -0.0332 (inactive)
10 | ANKRD11 C1845 (UniProt Q6UB99) | 1.24 (active)
11 | FLAD1 C499 (UniProt Q8NFF5) | 1.06 (active)
12 | DHX29 C1025 (UniProt Q7Z478) | 0.0649 (inactive)
13 | ZFR C974 (UniProt Q96KR1) | 0.302 (inactive)
14 | RDH10 C272 (UniProt Q8IZV5) | 0.324 (inactive)
15 | BEND3 C95 (UniProt Q5T5X7) | 1.11 (active)
16 | CPNE1 C53 (UniProt Q99829) | -0.0731 (inactive)
17 | CWF19L1 C176 (UniProt Q69YN2) | -0.136 (inactive)
18 | FAM122B C155 (UniProt Q7Z309) | 1.05 (active)

Row | Target | log2 ratio of iodoacetamide-alkyne labeling
19 | ZFYVE16 C292 (UniProt Q7Z3T8) | 0.185 (inactive)
20 | WDR19 C1332 (UniProt Q8NEZ3) | 0.441 (inactive)
21 | LUZP1 C969 (UniProt Q86V48) | 1.01 (active)
22 | LPP C468 (UniProt Q93052) | 0.118 (inactive)
23 | ZNF428 C114 (UniProt Q96B54) | 0.0848 (inactive)
24 | UniProt Q8NBJ5_C412 | 0.133 (inactive)
25 | PHF10 C134 (UniProt Q8WUB8) | 0.0674 (inactive)
26 | GTF3C2 C608 (UniProt Q8WUA4) | 0.147 (inactive)
27 | LGMN C219 (UniProt Q99538) | 0.865 (inactive)
28 | TMEM209 C301 (UniProt Q96SK2) | 0.858 (inactive)
29 | UniProt Q8WVB3_C244 | 0.59 (inactive)
30 | IRF2BP2 C40 (UniProt Q7Z5L9) | 0.276 (inactive)
31 | SETD7 C200 (UniProt Q8WTS6) | 0.34 (inactive)
32 | UniProt Q7LBC6_C1451 | 0.513 (inactive)
33 | DAZAP1 C39 (UniProt Q96EP5) | 0.0955 (inactive)
34 | HSDL2 C11 (UniProt Q6YN16) | 0.0294 (inactive)
35 | FIGNL1 C200 (UniProt Q6PIW4) | 1.08 (active)
